Compound activity deposited in PubChem by National Center for Advancing Translational Sciences (NCATS).
Hits are enriched below; roughly 16% of the tested compounds scored in any of these assays.
TDP1 cell noCPT: qHTS for Inhibitors of human tyrosyl-DNA phosphodiesterase 1 (TDP1): qHTS in cells in absence of CPT | Potency, µM (top dose mostly 46.2 µM), usual class: inhibitors | 15% of 420,000 active | AID 686978, 2013 | DT40 Tdp1-/- hTDP1 cells, no CPT, ATP luminescence, 48 h; also: nearly all actives have a fitted effect of over 55% in size
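Chicken DT40 Tdp1-/- cells complemented with human TDP1, screened without camptothecin (DMSO vehicle only), 400 cells/well. Compounds pin-transferred, cells incubated at 37 °C for at least 48 hr. Growth read as ATP-dependent luminescence (CellTiter-Glo, 30 min at RT).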
uPA generation: qHTS for Inhibitors of Cell Surface uPA Generation; cell surface uPA generation assay, qHTS; Potency, µM (doses to about 38.3 µM), most hits filed as inhibitors; 0.31% of 330,000 active; AID 540303, 2011; active = well fitted inhibition curve with a large enough effect; inconclusive = small, poorly fitted or top-dose-only effect; inactive = no such curve, though single readings can be large or run the other way; tested in mouse RAW 264.7 cells; also: nearly all actives have a fitted effect of over 55% in size
TDP1 inh: qHTS Assay for Inhibitors of Tyrosyl-DNA Phosphodiesterase (TDP1). Tyrosyl-DNA phosphodiesterase 1 (Homo sapiens), Q9NUW8. recombinant TDP1, AlphaScreen DNA substrate cleavage. Potency, µM (highest dose often 130 µM), usual class: inhibitors. 0.28% of 350,000 active. AID 485290, 2010; also: nearly all actives have a fitted effect of over 40% in size
Target sequence (Q9NUW8 whole entry, looked up): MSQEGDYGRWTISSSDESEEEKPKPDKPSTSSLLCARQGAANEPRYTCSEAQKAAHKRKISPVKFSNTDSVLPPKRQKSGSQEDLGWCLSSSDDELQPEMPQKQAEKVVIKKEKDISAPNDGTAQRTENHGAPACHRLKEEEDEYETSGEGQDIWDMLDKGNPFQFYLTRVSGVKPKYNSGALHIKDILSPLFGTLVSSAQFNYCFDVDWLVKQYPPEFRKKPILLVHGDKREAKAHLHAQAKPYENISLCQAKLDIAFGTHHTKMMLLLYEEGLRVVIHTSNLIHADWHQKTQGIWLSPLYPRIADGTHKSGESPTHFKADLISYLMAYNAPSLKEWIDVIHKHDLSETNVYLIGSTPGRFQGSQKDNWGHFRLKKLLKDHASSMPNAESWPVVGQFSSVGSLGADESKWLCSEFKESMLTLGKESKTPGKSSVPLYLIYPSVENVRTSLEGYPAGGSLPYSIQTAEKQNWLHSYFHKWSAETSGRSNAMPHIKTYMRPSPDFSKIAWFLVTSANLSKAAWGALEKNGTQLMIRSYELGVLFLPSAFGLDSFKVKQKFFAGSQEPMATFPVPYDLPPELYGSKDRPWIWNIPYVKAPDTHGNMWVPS
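Steps: enzyme plus compound, 15 min RT; add biotin/phosphotyrosine-FITC oligonucleotide (15 nM final), react 5 min; add donor/acceptor beads (10 ug/ml final), 10 min; read AlphaScreen. Tdp1 at 1 nM final.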
miR-21 reporter: qHTS Assay for Modulators of miRNAs and/orActivators of miR-21; HeLa miR-21 FLuc reporter, luciferase, 48 h; 340,000 tested, under 10 active; AID 2288, 2010; Potency, µM (titrated, usually from 38.3 µM), actives largely listed as activators;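 also: miR-21 action dims this reporter so a rising signal means less miR-21 action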
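HeLa cells stably expressing CMV-driven firefly luciferase with a downstream miR-21 binding sequence, endogenously expressing miR-21, were treated with titrations (up to about 40uM final) for 48 hours at 37 degree Celsius. Luciferase luminescence was read after lysis.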
DT40 TDP1 CPT: qHTS for Inhibitors of human tyrosyl-DNA phosphodiesterase 1 (TDP1): qHTS in cells in presence of CPT. Potency, µM (highest dose often 46.2 µM), hits mostly inhibitors. 12% of 420,000 active. chicken DT40 Tdp1-/-;hTDP1 cells + 20 nM CPT, ATP luminescence, 48 h; also: nearly all actives have a fitted effect of over 55% in size
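Cell growth measured by CellTiter-Glo luminescence after a minimum 48 h, 37 C compound exposure with 20 nM CPT in Tdp1-knockout DT40 cells stably expressing hTDP1, seeded 400/well; qHTS titration format.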
Each line names hits and unclear results; the compound was inactive in the other large screens. Unless noted, calls follow the shape of the dose curve; as a rule, active = well fitted curve in the direction sought with a large enough effect; inconclusive = small, poorly fitted or top-dose-only effect, or another doubt; inactive = no such curve, though single readings can be large; an effect the other way counts as inactive or inconclusive.

O=c1oc(-c2ccccc2)cc(Cl)c1Cl	TDP1 cell noCPT 1.8µM, miR-21 reporter inconclusive, DT40 TDP1 CPT 1.6µM (no result: TDP1 inh)
C/C(=N\NC(=S)Nc1cccc(C)c1)c1ccco1	TDP1 cell noCPT inconclusive, DT40 TDP1 CPT inconclusive
CC1Cc2ccccc2N1C(=O)CCn1c(=O)sc2ccccc21 (configuration not stated)	TDP1 cell noCPT 16µM, uPA generation inconclusive, DT40 TDP1 CPT inconclusive (no result: TDP1 inh)
OCC1(Cc2ccc(Cl)cc2)CCN(CC2CC=CCC2)CC1 (configuration not stated)	TDP1 cell noCPT inconclusive, DT40 TDP1 CPT 29µM
Cc1ccc(OCC(=O)Nc2ccccc2C(=O)N2CCCC2)cc1	TDP1 cell noCPT 16.4µM, DT40 TDP1 CPT inconclusive
COCCNc1nc(Oc2ccc(Cl)c(Cl)c2)c2sccc2n1	DT40 TDP1 CPT inconclusive (no result: uPA generation, TDP1 inh, miR-21 reporter)
COc1ccc(N(CC(=O)NC2CC3CCC2C3)S(=O)(=O)c2ccccc2)cc1OC (configuration not stated)	none
COc1cc(C(=O)O/N=C2\C=CC(=O)C=C2C)cc(OC)c1OC	TDP1 cell noCPT inconclusive, uPA generation inconclusive, DT40 TDP1 CPT 11.6µM
COC(=O)C1=C(C(=O)OC)[C@@H]2N(C)c3ccc(OC)cc3[C@@]23C[C@@H](C(=O)OC)N(S(=O)(=O)c2ccc(Br)cc2)C3=N1	none (no result: TDP1 cell noCPT, uPA generation, miR-21 reporter, DT40 TDP1 CPT)
O=c1cccc2n1Cc1cc3ccccc3nc1-2	TDP1 cell noCPT inconclusive, uPA generation 7.94µM, DT40 TDP1 CPT inconclusive
CCN(C(=O)COC(=O)C1CCC(C(C)(C)C)CC1)c1c(N)n(Cc2ccccc2)c(=O)[nH]c1=O (configuration not stated)	TDP1 cell noCPT 16µM, uPA generation inconclusive, DT40 TDP1 CPT 21µM (no result: TDP1 inh, miR-21 reporter)
COc1ccc(C(=O)ON=C2CCN(C)CC2)cc1	none (no result: uPA generation)
Cc1sc2ncn(CC(=O)N(C)c3ccc(C(C)C)cc3)c(=O)c2c1S(=O)(=O)N1CCC(C)CC1	TDP1 cell noCPT 23µM, miR-21 reporter inconclusive, DT40 TDP1 CPT 23µM (no result: uPA generation)
O=C(Cn1cc(SCc2ccc(F)cc2)c2ccccc21)N1CCCCC1	TDP1 cell noCPT 16.4µM, DT40 TDP1 CPT 16.4µM (no result: uPA generation)
O=S(=O)(NCC(c1cccnc1)N1CCN(c2ccccc2F)CC1)c1cccs1 (configuration not stated)	TDP1 cell noCPT inconclusive, DT40 TDP1 CPT 14.6µM
COc1ccc(/C=C/C(=O)OCC(=O)NCCC2=CCCCC2)cc1OC	TDP1 cell noCPT 16µM, DT40 TDP1 CPT inconclusive
Cc1cc(/C=N/n2c(COc3ccccc3C)nc3ccccc3c2=O)c(O)c([N+](=O)[O-])c1	TDP1 cell noCPT 13µM, uPA generation inconclusive, DT40 TDP1 CPT 18.4µM
CSc1ccccc1C(=O)C1CCCN(C(=O)NC(C)C)C1 (configuration not stated)	none (no result: TDP1 inh)
Cc1nn(-c2ccccc2)c2sc(C(=O)N3CCc4ccccc4C3)cc12	TDP1 cell noCPT 23.1µM, DT40 TDP1 CPT inconclusive
CCS(=O)(=O)N1Cc2ccccc2CC1C(=O)N1CCN(c2cccc(C)c2C)CC1 (configuration not stated)	TDP1 cell noCPT 15µM, DT40 TDP1 CPT inconclusive
Cc1cccc(S(=O)(=O)NC(=O)C2(C)CCN2C(=O)c2sccc2C)c1 (configuration not stated)	none (no result: uPA generation, TDP1 inh, miR-21 reporter)
COC(C/C=C\C(=O)[C@H](C)OCc1ccccc1)OC	TDP1 cell noCPT inconclusive, DT40 TDP1 CPT inconclusive (no result: TDP1 inh, miR-21 reporter)
O=C(NCCO)/C(=C\c1ccco1)NC(=O)c1ccco1	none
COc1cccc(N2CCc3c(C)nc4ccc(Cl)cc4c32)c1	TDP1 cell noCPT 7.3µM, miR-21 reporter inconclusive, DT40 TDP1 CPT 10µM (no result: TDP1 inh)
O=C(NCCCN1CCCC1=O)c1cn(-c2ccccc2)nc1-c1ccccc1	none
COc1ccccc1Nc1nc(-c2sc(NC(=O)CC(C)C)nc2C)cs1	TDP1 cell noCPT inconclusive, DT40 TDP1 CPT inconclusive
Cc1nn(Cc2ccc(Cl)cc2)c(C)c1NC(=O)CCCn1nc([N+](=O)[O-])c(Cl)c1C	TDP1 cell noCPT inconclusive, DT40 TDP1 CPT 15µM
Cc1csc(SCC(=O)Nc2ccc(C)c(F)c2)n1	TDP1 cell noCPT inconclusive (no result: miR-21 reporter)
COc1ccc(CCNC(=O)c2ccc(Cn3c(=O)[nH]c4cc(OC)c(OC)cc4c3=O)cc2)cc1OC	none (no result: uPA generation)
CN(C)c1ccc(/C=C/c2nc3ccccc3c(=O)n2CCO)cc1	TDP1 cell noCPT 16µM, uPA generation inconclusive, DT40 TDP1 CPT 18µM (no result: TDP1 inh)
